Source: PubChem BioAssay
Most compounds without a hit are left out; they make up all but 2.9% or so of the library.
MEKK3 PB1 HTS – MEKK3-MEK5 PB1 interaction, increase or decrease | Q99759 | bead-based flow cytometry, Alexa488-MEK5 binding to MEKK3; actives lie on both sides; 0 = blocked by unlabeled MEK5, 100 = vehicle | binding response (% of control), % at 10 µM | hit rate 1.4% among 290,000;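 active = binding response more than 3 SD above or below the average of its plate-row segment, actives on both sides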;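 note: Alexa488 bead fluorescence after subtracting the streptavidin-only scavenger bead signal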
MEKK2mut PB1 HTS – signal of MEK5 binding to mutant human MEKK2 PB1 domain. AID 1530. bead flow cytometry, Alexa488-MEK5 binding to MEKK2 mutant. percent response, % at 10 µM. hit rate 0.35% among 290,000; in the data active = percent response above about 24%, passing the limit was not always enough
MEKK2 WT-MEK5 – raises or lowers MEK5 binding to wildtype human MEKK2 PB1 domain; hit rate 1.1% among 290,000; binding response (% of control), % at 10 µM; bead flow cytometry, Alexa488-MEK5 binding to MEKK2 WT; actives lie on both sides; AID 1531; in the data active = binding response below about 67% or above about 130%
Beta2AR agonist – activates human beta-2 adrenergic receptor causing internalization. P07550. Am2.2-beta2AR cells, FAP receptor internalization, flow cytometry. response, % (test concentration not listed). hit rate 0.43% among 340,000;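 active = response above a set limit, near 3 SD of response in nonfluorescent compounds, cut at about 42% in these data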
GRK2 aptamer HTS – human GRK2 inhibition via aptamer displacement | bead flow cytometry, FAM-aptamer displacement from GRK2 | inhibition of aptamer binding, % at 10 µM | hit rate 0.59% among 330,000;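 active = inhibition of aptamer binding above 40%, roughly 3 SD of noise, on plates passing a quality check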;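 note: median bead fluorescence of bound FAM aptamer so fluorescent compounds give negative values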
Target sequence (P25098 whole entry, looked up): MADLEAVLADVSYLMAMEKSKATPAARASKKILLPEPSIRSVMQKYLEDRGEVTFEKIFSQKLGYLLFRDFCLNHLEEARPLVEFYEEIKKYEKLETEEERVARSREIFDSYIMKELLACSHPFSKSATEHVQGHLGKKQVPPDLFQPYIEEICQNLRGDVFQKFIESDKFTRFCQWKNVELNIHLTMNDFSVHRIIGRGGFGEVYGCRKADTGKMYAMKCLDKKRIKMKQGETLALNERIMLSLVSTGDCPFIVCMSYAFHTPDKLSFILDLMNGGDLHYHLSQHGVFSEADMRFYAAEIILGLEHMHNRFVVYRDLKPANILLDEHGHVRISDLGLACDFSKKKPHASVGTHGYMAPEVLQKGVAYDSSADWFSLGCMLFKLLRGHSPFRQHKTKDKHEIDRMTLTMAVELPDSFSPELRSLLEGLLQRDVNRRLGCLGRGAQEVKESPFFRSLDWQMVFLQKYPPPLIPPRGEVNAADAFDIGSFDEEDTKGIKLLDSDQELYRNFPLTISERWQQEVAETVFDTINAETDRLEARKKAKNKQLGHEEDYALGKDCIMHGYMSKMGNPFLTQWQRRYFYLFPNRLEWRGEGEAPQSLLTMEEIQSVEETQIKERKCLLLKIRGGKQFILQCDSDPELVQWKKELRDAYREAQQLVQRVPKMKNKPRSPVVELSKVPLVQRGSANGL
MEKK2wt confirm – raises or lowers MEK5 binding to wildtype human MEKK2, retest. shares compounds with MEKK3 PB1 HTS. bead flow cytometry, Alexa488-MEK5 binding to MEKK2 WT; actives lie on both sides. binding response (% of control), % at 10 µM. hit rate 2.4% among 5,900. AID 1892; in the data active = binding response below about 16% or above about 210%; inactive = in between
MEKK2mut confirm – signal of MEK5 binding to mutant human MEKK2, retest. shares compounds with MEKK3 PB1 HTS. percent response, % at 10 µM. bead flow cytometry, Alexa488-MEK5 binding to MEKK2 mutant. hit rate 2% among 5,900; in the data active = percent response mostly above about 71%, no sharp cut-off; inactive = mostly below about 38%;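 note: higher means compound restores mutant binding toward wildtype level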
MEKK3 confirm – confirmation of inhibitors of MEK5 binding to human MEKK3; shares compounds with MEKK3 PB1 HTS; bead flow cytometry, Alexa488-MEK5 binding to MEKK3; stronger effect = lower value; binding response (% of control), % at 10 µM; hit rate 1.8% among 5,900; AID 1894;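 active = binding response below 72% of control, or above a set upper limit, though filed actives all read lower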;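 note: 100% = DMSO only wells and 0% = binding blocked by excess unlabeled MEK5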
* hit, by the source's call; nt = no result shown; [ ] = another dose, or the depositor's remark.

SMILES | MEKK3 PB1 HTS | MEKK2mut PB1 HTS | MEKK2 WT-MEK5 | Beta2AR agonist | GRK2 aptamer HTS | MEKK2wt confirm | MEKK2mut confirm | MEKK3 confirm
COCCCNC(=O)c1ccc2c(c1)OCO2 | 67*[inhibitor] | -7 | 73 | -10 | 0 | 100 | -3 | 103
COc1ccc(CC(=O)N[C@@H]2c3cc(OC)c(OC)cc3C[C@H]2O)cc1 | nt | nt | nt | -1 | 3 | nt | nt | nt
Cn1c(C=O)c(-c2ccc3cc[nH]c3c2)c2ccccc21 | nt | nt | nt | -2 | 0 | nt | nt | nt
CS(=O)(=O)N(CC(=O)N1CCOCC1)c1ccccc1Br | 107 | 6 | 110 | -4 | 1 | nt | nt | nt
CCOC(=O)c1sc(NC(=O)Nc2ccc(Cl)cc2)cc1C | 115 | 10 | 138* | 5 | 0 | -2.0*[inhibitor] | 15 | 95
Cc1ccc2c(c1)[nH]c1c(N3CCN(Cc4ccccc4)CC3)ncnc12 | 109 | 18 | 158* | 21 | 0 | 119 | 13 | 106
Cc1ccc(S(=O)(=O)c2nnn3c2nc(NCCCN2CCCC2=O)c2ccccc23)cc1C | 103 | 2 | 103 | -4 | 0 | nt | nt | nt
COc1ccc(/C=C/C(=O)NCCCN2CCCCCC2)cc1 | 105 | 28* | 155* | 5 | 0 | 155 | 27 | 107
CCOC(=O)NN1C(=O)c2ccccc2NC1c1ccc(N(C)C)cc1 (configuration not stated) | 144* | 1 | 109 | 1 | 2 | 103 | 10 | 107
CCC(=O)N(CCc1ccccc1)Cc1cc2cc(OC)ccc2[nH]c1=O | 135* | 30 | 120 | -6 | 2 | 95 | 1 | 103
CCOCCCN1CN(Cc2ccccc2)CNC1=S | 128* | 0 | 104 | -2 | 0 | 106 | 4 | 100
Cc1cc(C)cc(OCC(=O)Nc2ccc3c(c2)C(=O)c2ccccc2C3=O)c1 | 139* | 0 | 104 | 3 | 0 | 95 | 0 | 97
O=C(COC(=O)Cc1ccccc1[N+](=O)[O-])NCc1ccc(Cl)cc1 | 143* | 0 | 107 | 2 | 0 | 109 | 1 | 106
COc1ccc(CCN(C)C(=O)C2CCN(C(=O)Nc3ccccc3)CC2)cc1OC | nt | nt | nt | -8 | 3 | nt | nt | nt
CCCOc1ccc(CNC(=O)C2CCN(c3nnc(N4CCCC4=O)s3)CC2)cc1 | 100 | 1 | 104 | 0 | 1 | nt | nt | nt
CCN1CCN(Cc2ccc(C(=O)Nc3ccc(C)c(NCc4cnc(NC(=O)OC)cn4)c3)cc2C(F)(F)F)CC1 | 105 | 6 | 123 | -3 | 0 | nt | nt | nt
CN(C)c1ccc(NC(=O)COC(=O)c2ccc3c(c2)OCO3)cc1 | nt | nt | nt | 2 | 0 | nt | nt | nt
O=C(O)C1CC(=O)N(c2ccc(OCc3ccccc3)cc2)C1 (configuration not stated) | 72*[inhibitor] | -3 | 76 | -4 | 0 | 103 | -1 | 101
COc1ccc(OC)c(S(=O)(=O)n2nc(C)cc2C)c1 | 135* | 7 | 125 | 3 | 1 | 95 | -1 | 101
O=[N+]([O-])c1ccc(Sc2nnnn2-c2ccccc2)c(Cl)c1 | 100 | 0 | 97 | -4 | 1 | nt | nt | nt
CC(C)c1c(C(=O)N/N=C/c2ccsc2)nnn1-c1nonc1N | 102 | 3 | 108 | -12 | 3 | nt | nt | nt
CC1=CC(C)(C)N(C(=O)Nc2ccccc2)c2ccccc21 | 43*[inhibitor] | -15 | 48 | 7 | 0 | 97 | 3 | 95
Cc1ccc(/C=N/NC(=O)c2cccs2)o1 | 128* | 1 | 110 | 32 | 2 | 104 | 8 | 103
COc1ccc(C(C(=O)NC2CCCC2)N(C(=O)c2ccco2)c2cc3c(cc2C(C)=O)OCO3)cc1 (configuration not stated) | 97 | -4 | 95 | -3 | 1 | nt | nt | nt
Cc1ccc(/C=C/C(=O)NCCCn2ccnc2)cc1 | 3.0*[inhibitor] | -46 | 5.0*[inhibitor] | 4 | 0 | 97 | 0 | 97
SMILES | MEKK3 PB1 HTS | MEKK2mut PB1 HTS | MEKK2 WT-MEK5 | Beta2AR agonist | GRK2 aptamer HTS | MEKK2wt confirm | MEKK2mut confirm | MEKK3 confirm
O=c1c2ccccc2c(C=Nc2ccc(Cl)cn2)c(O)n1-c1cc(Cl)ccc1N1CCOCC1 | 2.0*[inhibitor] | -46 | 2.0*[inhibitor] | -6 | 4 | 84 | -5 | 97
Cc1ccc(C)c(NC(=O)Cn2nnc(-c3ccc(N4CCOCC4)cc3)n2)c1 | 104 | -1 | 100 | 1 | 1 | nt | nt | nt
COc1ccc(S(=O)(=O)N2CCSC2C)cc1C (configuration not stated) | 103 | 4 | 98 | 1 | 0 | nt | nt | nt
CC(C)(C)CC(C)(C)c1ccc(O)c(Cc2ccc(Cl)cc2Cl)c1 | nt | nt | nt | 1 | nt | nt | nt | nt
COc1ccc(-n2ncc(C(C)NS(=O)(=O)c3ccc(C)s3)c2C)cc1 (configuration not stated) | 101 | 7 | 108 | -1 | 2 | nt | nt | nt
O=[N+]([O-])c1ncccc1OCc1ccc(Cl)c(Cl)c1 | 97 | 0 | 96 | 1 | 1 | nt | nt | nt
Cn1c(SCC(=O)N2CCN(S(=O)(=O)c3ccc(Cl)cc3)CC2)nc2ccccc21 | 133* | 8 | 129 | -2 | 1 | 102 | 6 | 103
CCOC(=O)C(C)Sc1nc(=O)n2cc(C)ccc2n1 (configuration not stated) | 45*[inhibitor] | -15 | 54 | -4 | 0 | 117 | 7 | 103
CC(C)N(c1ccccc1)c1ccc(NC(=O)COC(=O)CCN2C(=O)c3cccc([N+](=O)[O-])c3C2=O)cc1 | 48*[inhibitor] | -2 | 90 | 11 | 3 | 94 | -7 | 93
O=C(CSc1ccc2ccccc2c1)NC1CCCc2ccccc21 (configuration not stated) | 130* | 1 | 107 | 7 | 4 | 100 | 1 | 102
COc1ccccc1Nc1nc2nonc2nc1N1CCCCC1C (configuration not stated) | 99 | -3 | 97 | 0 | 3 | nt | nt | nt
Cc1cc2ccccc2n2c(SCC(=O)NCC3CCCO3)nnc12 (configuration not stated) | 101 | 1 | 97 | nt | 0 | nt | nt | nt
C=CCN(C#N)c1nc(OC)nc(N2CCCC2)n1 | 130* | 11 | 130 | -1 | 3 | 85 | -7 | 80
COc1ccc(OC)c(N(CC(=O)NCCSCc2ccc(C)cc2)S(C)(=O)=O)c1 | 101 | 1 | 104 | -5 | 0 | nt | nt | nt
Cc1ccc(S(=O)(=O)NCCC(=O)Nc2ccc(Cl)c(Cl)c2)cc1 | 100 | -1 | 104 | -3 | 8 | nt | nt | nt
CCS(=O)(=O)c1nc(S(=O)(=O)c2ccc(Cl)cc2)c(N2CCN(CCO)CC2)s1 | 107 | 4 | 105 | -7 | 0 | nt | nt | nt
